Data published in PubChem BioAssay (EPA / NIEHS).
Inconclusive results are not listed. Active and inactive are the calls of the source. How the source made its calls: active means hit-call score of the fitted dose curve at least 0.9, where 1 is the maximum; inconclusive means response in the unintended direction; inactive means score below 0.9. Where a SMILES comes first, the peptide text is derived from it. [ ]: non-standard residue; d: D form. pGlu = O=C1CC[C@@H](C(=O)O)N1; Thz = O=C(O)[C@@H]1CSCN1

Target: Cellular tumor antigen p53 (Homo sapiens) (UniProt P04637)
Sequence (P04637 whole entry, looked up): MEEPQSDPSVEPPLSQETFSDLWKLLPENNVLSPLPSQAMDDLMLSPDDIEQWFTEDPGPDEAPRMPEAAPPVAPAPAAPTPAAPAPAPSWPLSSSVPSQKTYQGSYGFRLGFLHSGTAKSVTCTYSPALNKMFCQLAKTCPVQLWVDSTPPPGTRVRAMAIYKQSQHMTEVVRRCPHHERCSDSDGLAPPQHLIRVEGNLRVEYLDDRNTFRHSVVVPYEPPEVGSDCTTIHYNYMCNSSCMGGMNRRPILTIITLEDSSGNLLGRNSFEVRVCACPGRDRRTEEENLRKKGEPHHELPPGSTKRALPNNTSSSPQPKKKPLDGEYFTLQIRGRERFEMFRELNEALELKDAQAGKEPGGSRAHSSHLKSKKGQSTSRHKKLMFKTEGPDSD
Test: TOX21_p53_BLA_p5_ratio: Tox21 HCT-116 p53 Agonism Beta-lactamase Assay, Ratio, Phase 5 (AID 2283599)
Method in brief: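 HCT-116 p53-bla cells (4000/well) plated 5 h, dosed with compound (217-fold DMSO dilution) for 16 h at 37 C; CCF4-AM substrate 2 h at room temperature. Activity is the 460/530 nm emission ratio (405 nm excitation), fitted in gain-of-signal direction versus DMSO.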

Compound	outcome
Cc1c(NC(=O)c2cccnc2)c(=O)n(-c2ccccc2)n1C	inactive
C[C@@H]1C[C@H]2[C@@H]3CCC4=CC(=O)C=C[C@]4(C)[C@@]3(F)[C@@H](O)C[C@]2(C)[C@@]1(O)C(=O)COC(=O)c1cccc(S(=O)(=O)O)c1	inactive
CNC(=O)OCc1cccc(COC(=O)NC)n1	inactive
Cc1cn[nH]c1	inactive
CCCCS	inactive
N.N.O=C([O-])C1(C(=O)[O-])CCC1.[Pt+4]	inactive
CCCNC(C)C(=O)Nc1c(C)csc1C(=O)OC (stereo unspecified)	inactive
O=C1CC[C@@H](C(=O)N2CSC[C@H]2C(=O)O)N1 ([pGlu]-[Thz]-OH)	inactive
OCc1ccccc1O	inactive
NS(=O)(=O)c1cc(Cl)c(Cl)c(S(N)(=O)=O)c1	inactive
CC1CC(C)C(=O)C1=O (stereo unspecified)	inactive
CO[C@H]1C[C@H](O[C@H]2[C@H](C)[C@@H](O[C@@H]3O[C@H](C)C[C@H](N(C)C)[C@H]3O)[C@@H](C)C[C@]3(CO3)C(=O)[C@H](C)[C@@H](O)[C@@H](C)[C@@H](C)OC(=O)[C@@H]2C)O[C@@H](C)[C@@H]1O	inactive

Tested on: not listed separately
Test: TOX21_p53_BLA_p5_viability: Viability Assessment in the Tox21 HCT-116 p53 Agonism Beta-lactamase Assay, Phase 5 (AID 2283600)
Method in brief: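 4000 cells/well; 5 h pre-incubation; DMSO compounds pin-transferred, 217-fold dilution; 16 h, 37C/5% CO2; CCF4-AM 2 h RT; CellTiter-Glo 30 min RT; luminescence.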

Compound	outcome
Cc1c(NC(=O)c2cccnc2)c(=O)n(-c2ccccc2)n1C	inactive
CCCOC(=O)C(C)O (stereo unspecified)	inactive
CC[N+](CC)(CC)CCC(O)(c1ccccc1)C1CCCCC1 (stereo unspecified)	inactive
COS(=O)(=O)C(F)(F)F	inactive
Cc1ccccc1N1CCN(CCc2nnc3n2CCCC3)CC1	inactive
CC(CCc1ccccc1)NCC(O)c1ccc(O)c(C(N)=O)c1 (stereo unspecified)	inactive
C[C@@H](O)[C@H]1C(=O)N2C(C(=O)O)=C(S[C@@H]3CN[C@H](C(=O)N(C)C)C3)[C@H](C)[C@H]12	inactive
CNC(=O)OCc1cccc(COC(=O)NC)n1	inactive
C=CCOc1ccc(CC(=O)O)cc1Cl	inactive
Cc1cn[nH]c1	inactive
O=C(O)c1ccc(OCCn2ccnc2)cc1	inactive
CCCCS	inactive
N.N.O=C([O-])C1(C(=O)[O-])CCC1.[Pt+4]	inactive
CCCCC(=O)O[C@]1(C(=O)CO)[C@H](C)C[C@H]2[C@@H]3CCC4=CC(=O)C=C[C@]4(C)[C@@]3(F)[C@@H](O)C[C@@]21C	inactive
CCCNC(C)C(=O)Nc1c(C)csc1C(=O)OC (stereo unspecified)	inactive
CN1CCN2c3ccccc3Cc3ccccc3C2C1 (stereo unspecified)	inactive
CC(=O)N[C@H]1[C@H]([C@H](O)[C@H](O)CO)OC(C(=O)O)=C[C@@H]1N=C(N)N	inactive
OC[C@H]1O[C@@H](n2cnc3c2NC=NC[C@H]3O)C[C@@H]1O	inactive
CC1=CC(=O)CC(C)(C)C1=O	inactive
OCc1ccccc1O	inactive
NS(=O)(=O)c1cc(Cl)c(Cl)c(S(N)(=O)=O)c1	inactive
CCOC(=O)CC(=O)c1cc(F)c(Cl)nc1Cl	inactive
C=C(C)C(=O)OCCC[Si](Cl)(Cl)Cl	inactive
CO[C@H]1C[C@H](O[C@H]2[C@H](C)[C@@H](O[C@@H]3O[C@H](C)C[C@H](N(C)C)[C@H]3O)[C@@H](C)C[C@]3(CO3)C(=O)[C@H](C)[C@@H](O)[C@@H](C)[C@@H](C)OC(=O)[C@@H]2C)O[C@@H](C)[C@@H]1O	inactive
